Assay outcomes (PubChem)
RORg inh: qHTS for inhibitors of ROR gamma transcriptional activity | Drosophila S2 Gal4-RORgamma UAS-luciferase reporter, 20 h | Nuclear receptor ROR-gamma (Mus musculus), P51450 | hit rate 5.4% among 310,000 | Potency, µM (top dose mostly 53.6 µM), for the others: top-dose activity change, negative = inhibition, usual class: inhibitors; further: nearly all actives have a fitted effect of over 60% in size
Target sequence (P51450 whole entry, looked up, the tested form may be a part): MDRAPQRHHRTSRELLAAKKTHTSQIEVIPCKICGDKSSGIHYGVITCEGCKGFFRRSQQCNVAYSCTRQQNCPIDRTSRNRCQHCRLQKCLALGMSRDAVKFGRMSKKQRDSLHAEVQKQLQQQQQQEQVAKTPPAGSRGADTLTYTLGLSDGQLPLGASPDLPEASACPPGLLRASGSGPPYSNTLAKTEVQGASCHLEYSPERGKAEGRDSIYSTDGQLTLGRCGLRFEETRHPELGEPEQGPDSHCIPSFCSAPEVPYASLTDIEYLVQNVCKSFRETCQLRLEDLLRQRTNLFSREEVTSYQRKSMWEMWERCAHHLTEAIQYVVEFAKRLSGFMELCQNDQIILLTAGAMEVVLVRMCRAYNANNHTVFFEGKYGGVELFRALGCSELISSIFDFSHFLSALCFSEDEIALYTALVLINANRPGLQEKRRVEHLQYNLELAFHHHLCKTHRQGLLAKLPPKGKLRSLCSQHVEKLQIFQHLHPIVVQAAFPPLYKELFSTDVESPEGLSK
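Read-out: Photinus luciferase luminescence; inhibitors lower reporter signal. Insect Schneider cells with Gal4-ROR gamma fusion under metallothionein promoter, UAS reporter; 700 uM final copper sulfate induction, 20 hr, ambient temperature.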
VP16 counter: VP16 counterscreen qHTS for inhibitors of ROR gamma transcriptional activity. AID 2546, 2010. hit rate 3.5% among 310,000. Potency, µM (series often up to 53.6 µM), for inactives: top-dose activity, negative = inhibition, actives largely listed as inhibitors. Drosophila S2 Gal4-VP16 UAS-luciferase, luminescence, 20 h;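 further: Gal4-VP16 expression switched on by copper sulfate through the metallothionein promoter; nearly all actives have a fitted effect of over 50% in size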
KinaseGlo FLuc: Counterscreen for Luciferase (Kinase-Glo TM) Inhibition | Kinase-Glo luciferase, ATP luminescence, 8 min | Potency, µM (titrated, usually from 38.3 µM), for the others: at the top dose activity change, negative = inhibition, usual class: inhibitors | hit rate 0.28% among 200,000 | AID 1379, 2008 | Luciferin 4-monooxygenase (Photuris pensylvanica), Q27757; further: nearly all actives have a fitted effect of over 60% in size
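Compounds were added to a substrate mix at pH 7.2 (50 mM imidazole, 10 uM ATP, within the enzyme's linear range), followed by Kinase-Glo detection reagent; luminescence was measured after 8 minutes at ambient temperature.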
* marks the source's active call; other numbers are inactive results; u = inconclusive; x = not tested or not shown; [ ] = dose if it differs, or a comment. Only some compounds are listed: those with a hit (about 6.4% of all), similar ones and a draw of the others. The call rests on the fitted dose curve; in most records, active means well fitted curve in the direction sought with a large enough effect; inconclusive means small, poorly fitted or top-dose-only effect, or another doubt; inactive means no such curve, though single readings can be large; an effect the other way counts as inactive or inconclusive. On the % scale 0 is the no-effect control and ±100 the full control effect; potency means the concentration at half of the fitted maximal effect.

SMILES | RORg inh | VP16 counter | KinaseGlo FLuc
Cc1ccc(NC(=O)CCC(=O)Nc2nnc(C3CCCCC3)s2)cc1 | 6% | 0% | x
C=CCNC(=S)NNC(=O)c1cccnc1 | u | -17% | x
O=C(c1ccc(CNS(=O)(=O)c2cccc(Cl)c2)cc1)N1CCCCC1 | 44% | -12% | x
Cn1[nH]c(-c2ccccc2)c(/C=N/O)c1=O | 3.5µM* | 0.89µM* | 2%
CCCCn1c(SCC(=O)Nc2cccc(OC)c2)nc2ccc(N3CCOCC3)cc2c1=O | 5µM* | 13µM* | -1%
CC(=O)OC(C(=O)NC1CCCCC1)c1ccc(Cl)c(Cl)c1 (stereo not drawn) | 4% | -13% | 0%
CCOc1ccc(N(CC(=O)NC2CCCCC2)C(=O)CCC(=O)Nc2nccs2)cc1 | -9% | -4% | x
C=CCNC(=S)NNC(=O)COc1ccc(Cl)cc1Cl | 21% | 1% | -1%
COc1ccc(C(=O)Nc2ccccc2C(=O)N/N=C/c2ccccn2)cc1OC | 1.3µM* | 3.2µM* | x
Cc1ccc(OC(F)F)c(NC(=O)Nc2cccc(C(F)(F)F)c2)c1 | 5µM* | 6.3µM* | 2%
Cc1ccccc1CSCC(=O)NC(=O)NCc1ccco1 | 13% | u | 1%
CCOC(=O)N1CCN(C(=S)NC(=O)/C=C/c2ccc(C)cc2)CC1 | 5µM* | 5.6µM* | x
Cc1cc(C(=O)N/N=C/C=C/c2cccc([N+](=O)[O-])c2)n[nH]1 | 5% | 7% | 3%
COc1c(S(=O)(=O)N2CCN(C)CC2)ccc(Cl)c1Cl | -13% | -21% | x
Cc1noc2ncnc(N3CCCCC3)c12 | 11% | 6% | -1%
OC1(c2ccc(Cl)c(C(F)(F)F)c2)CCN(CCCC(c2ccc(F)cc2)c2ccc(F)cc2)CC1 | 13µM* | 10µM* | x
c1ccc(COc2cccc(CNCc3ccccn3)c2)cc1 | 11µM* | -19% | 0%
CCN1CCN(C(=O)c2ccc3c(c2)N(Cc2ccccc2F)C(=O)c2ccccc2S3(=O)=O)CC1 | -12% | -14% | x
CCOC(=O)C1CCN(Cc2ccccc2C(F)(F)F)CC1 | 24% | 0% | -1%
Cc1noc(C)c1C(=O)Nc1c(F)cc(F)cc1Br | 0% | -6%[0.365 µM] | 1%
c1ccc(-n2ncc3c(NCc4cccnc4)ncnc32)cc1 | x | 1.4µM* | -1%
O=C1NN(c2cccc(Br)c2)C(=O)/C1=C\c1ccc(N2CCOCC2)cc1 | -1% | -2% | x
COc1cc(C2C3=C(CC(C)(C)CC3=O)Nc3ccccc3N2C(C)=O)cc(OC)c1OC (stereo not drawn) | -13% | 3% | x
CC(=O)N1C2(C=CC1(C)C(=O)NCc1ccc(C)o1)CCCCC2 (stereo not drawn) | 13% | u | -4%
Cn1c(=O)c2c(nc(NN=C3CCCCC3)n2C)n(C)c1=O | -6% | 4% | 11µM*
SMILES | RORg inh | VP16 counter | KinaseGlo FLuc
COc1cc(CC(=O)OCn2nnc3ccccc3c2=O)cc(OC)c1OC | 3% | 0% | 1%
CC(=O)NNC(=S)Nc1cccc(F)c1 | -43% | -5% | x
COc1cccc(/C=N/NC(=O)CC(=O)NCCc2ccccc2)c1OC | 25% | -7% | 0%
Cc1nc(Cl)sc1C(=O)Nc1cccc2ccccc12 | 37% | -2% | 0%
CCCNC(=O)CCC(=O)Nc1ncc(-c2ccc(C)cc2)n1C | 3.5µM* | 5.6µM* | -3%
CCCOc1ccc(-c2c(C(=O)N/N=C/c3ccc(OC)cc3)nnn2-c2nonc2N)cc1 | 16µM* | u | 0%
COc1ccc(O[C@H]2C=C[C@@H](c3ccccc3)O[C@H]2CO/N=C2/c3cc(OC)ccc3O[C@@H](c3cccc(OC)c3)[C@H]2O)cc1 | 2%[10 µM] | 5%[10 µM] | x
CC(=O)N1c2ccc3ccccc3c2C2C=CCC2C1c1ccc(Br)cc1 (stereo not drawn) | -8%[10 µM] | -1% | -1%
COC(=O)C1C(=O)C(C(=O)/C=C/c2ccco2)C(=O)CC1(C)C (stereo not drawn) | -17% | 29% | 0%
CCC(CC)N=C1NS(=O)(=O)c2cc([N+](=O)[O-])ccc21 | u | u | 3%
Cc1ccc(NC(=S)N(CCCN2CCCC2)Cc2cccn2Cc2ccc(Cl)cc2)cc1C | -17% | -1% | 3%
Cc1ccnc(Nc2nc3ccccc3o2)n1 | 4.5µM* | 7.9µM* | 13µM*
COc1ccc(C(=O)/C=C/Nc2ccc(C)cn2)cc1OC | u | -27% | 2%
Cc1ccc(C2=NS(=O)(=O)N(C)C(C(=O)NCc3ccccc3)=C2)cc1 | 9% | -1% | x
COc1cccc2c1C(=O)c1c(O)c3c(c(O)c1C2=O)C[C@@](O)(C(=O)CO)C[C@@H]3O[C@H]1C[C@H](N)[C@H](O)[C@H](C)O1 | 3.5µM* | 5.6µM* | -28%
CC(O)C(=O)N/N=C/c1cccc2ccccc12 (stereo not drawn) | -2% | 9% | 0%
COc1ccccc1C(=O)OCC(=O)Nc1ccc(Cl)cn1 | 20% | -16% | -1%
CCOC(=O)C1(Cc2ccc(OC)cc2)CCN(S(C)(=O)=O)CC1 | 33% | 0% | -1%
CCCCc1ccc(NC(=S)NCc2cccnc2)cc1 | u | u | 4%
O=C1Nc2ccc(Br)cc2/C1=C/c1ccc(C(=O)O)cc1 | 0% | 8% | x
CN(C)C(=O)CCCc1nc(-c2ccc(Cl)cc2)no1 | -5% | 0% | -5%
CC(CC(=O)Nc1ccc(S(=O)(=O)N2CCOCC2)cc1)c1ccccc1 (stereo not drawn) | 23% | -6% | x
CCOc1ccc(S(=O)(=O)NCCCN2CCOCC2)c2ccccc12 | -1% | -6% | -12%
Cc1cccc2cc3c(NC(=O)c4ccccn4)nn(C)c3nc12 | 2µM* | 4µM* | -4%
O=C(c1ccc(NS(=O)(=O)c2cccs2)cc1)N1CCOCC1 | 12% | 4% | x
SMILES | RORg inh | VP16 counter | KinaseGlo FLuc
N#CC(=C(/N)Sc1ccccc1N)/C(C#N)=C(/N)Sc1ccccc1N | u | u | 1%
CCCSc1nnc2n(C)c(=O)c3c4c(sc3n12)CCC4 | u | 4% | -4%
CCSc1n[nH]c2nc3c(c(=O)n12)C1(CCCC1)Cc1ccccc1-3 | 14µM* | -3% | 0%
Cc1c(NC(=S)N/N=C\c2ccccc2O)c(=O)n(-c2ccccc2)n1C | u | -21% | -1%
COCCN(C(=O)CSc1nnc(-c2cccc(F)c2)n1N)c1c(N)n(CC(C)C)c(=O)[nH]c1=O | -39% | -1% | x
Cc1cccc(CNc2cc(-c3cccc(C#N)c3)ncn2)c1 | -24% | 13µM* | -1%
CCOC(=O)C1=C(c2ccccc2)NC(=O)NC1c1ccc(O)c(Cl)c1 (stereo not drawn) | 64% | 1% | x
CCN1CSC(=S)N(Cc2ccc(OC)cc2)C1 | 14µM* | 13µM* | x
OCC[C@@H]1C[C@H](O)[C@@H](O)[C@@]2(OCCCc3ccccc32)O1 | 1% | -4% | x
O=S1(=O)c2ccccc2N=NN1Cc1ccc(Cl)c(Cl)c1 | -1% | 18% | -5%
COc1cccc(Nc2ncc3nc(C)c(=O)n(C4CC4)c3n2)c1 | 20% | 23% | x
CCOc1ccccc1NC(=O)CCC(=O)O | 2% | -5% | 1%
CC(C)N(Cc1ccccc1)C(=S)NC1CCCCC1 | 13µM* | u | 7%
Oc1cccc2ccc(/C=C/c3ccccc3Cl)nc12 | 4µM* | 4.5µM* | x
C(=C\c1ccccc1)/CN1CCN(c2ncnc3c2oc2ccccc23)CC1 | u | 18µM* | 4%
CSc1cccc(NC(=S)NC(=O)c2cccnc2)c1 | 10µM* | 11µM* | x
CCC1=NN(C(=O)COc2ccccc2)C(O)(c2ccc(Br)cc2)C1 (stereo not drawn) | -12% | -12% | 4%
